# Assay outcomes as filed in PubChem BioAssay.
# Hits are enriched below; roughly 1.5% of the tested compounds scored in any of these assays.
# LANA-H2B inh – blocks KSHV LANA binding to histone H2A/H2B; inhibition, % (no concentration beside the values); Q9QR71; AID 2629; 320,000 tested, 0.6% active; cell-free LANA-H2A/H2B peptide, fluorescence polarization; in the data active means inhibition mostly above about 10%, no sharp cut-off; inactive means mostly below about 6.7%
# GLD-1 RNA inh – GLD-1-TGE RNA interaction inhibition (C. elegans). AID 2280. Q17339. 320,000 tested, 0.44% active. purified GLD-1 + fluorescein TGE RNA, fluorescence polarization. inhibition, % at 5.96 µM;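 active means percent inhibition above a per-plate cutoff, the plate mean of test compounds plus 3 SD, cut at about 30% in these data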
# Keap1 Nrf2 FP – disrupts human Keap1 binding to Nrf2 peptide | Keap1 Kelch-Nrf2 peptide fluorescence polarization, 1536-well | inhibition, % at 9.4 µM | 340,000 tested, 0.15% active | AID 504523; in the data active means inhibition above about 12%; inconclusive means no clear call, values can overlap the other calls; inactive means below about 7.3%;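 further: human Keap1 Kelch domain with fluorescein labeled Nrf2 9mer peptide probe; higher means more block of Keap1 binding to Nrf2 peptide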
# Target sequence (Q14145 whole entry, looked up, the tested form may be a part): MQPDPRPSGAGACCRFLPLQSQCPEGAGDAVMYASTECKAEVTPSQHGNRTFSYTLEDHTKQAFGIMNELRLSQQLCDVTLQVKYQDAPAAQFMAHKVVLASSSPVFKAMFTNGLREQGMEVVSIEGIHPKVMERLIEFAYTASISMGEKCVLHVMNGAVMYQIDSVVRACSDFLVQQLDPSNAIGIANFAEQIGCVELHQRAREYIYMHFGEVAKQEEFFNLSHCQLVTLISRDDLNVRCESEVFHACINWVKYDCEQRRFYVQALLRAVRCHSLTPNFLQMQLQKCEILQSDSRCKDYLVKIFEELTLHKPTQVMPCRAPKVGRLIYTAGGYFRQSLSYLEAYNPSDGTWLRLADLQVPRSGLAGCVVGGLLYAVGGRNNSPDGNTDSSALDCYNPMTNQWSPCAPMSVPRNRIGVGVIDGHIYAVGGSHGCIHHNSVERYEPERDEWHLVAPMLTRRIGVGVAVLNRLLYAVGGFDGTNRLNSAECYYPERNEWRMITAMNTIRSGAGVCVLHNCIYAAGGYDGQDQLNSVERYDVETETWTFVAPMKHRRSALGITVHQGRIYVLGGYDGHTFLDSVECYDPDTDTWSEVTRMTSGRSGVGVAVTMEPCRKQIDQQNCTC
# C-LANA FP – blocks KSHV LANA C-terminal domain binding to DNA. 340,000 tested, 0.078% active. inhibition, % at 9 µM. MBP-C-LANA/FAM-LBS DNA binding, fluorescence polarization;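 active means highest replicate inhibition at or above 60% at 9 µM, even if other replicates fall short; inactive means all replicates below 60% inhibition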
# EBV gp42 inh – EBV gp42 inhibition; Q1HVG2; Fluorescence polarization binding assay, mP read-out; inhibition, % (tested at 21.74 µM); 220,000 tested, 0.42% active; AID 1085; in the data active means inhibition above about 50%
# E coli Lon inh – E. coli protease La inhibition; 360,000 tested, 0.42% active; inhibition, % at 7.94 µM; purified E. coli Lon protease, fluorescence polarization; in the data active means inhibition above about 13%, passing the limit was not always enough
# Keap1 Kelch bind – Keap1 (human) Kelch domain binding; shares compounds with Keap1 Nrf2 FP; Keap1 Kelch thermal shift, delta Tm; active compounds read high; max delta Tm, degrees C; 400 tested, 8% active; in the data active means max delta Tm above about 0.48 degrees C
# Sypro dye melt – dye artifact in Keap1 thermal shift counter-screen; Sypro Orange dye-only thermal melt, no protein, delta Tm; top dose 26 µM; AID 651858; delta Tm, degrees C (concentration not given with the values); 140 tested, under 10 active; shares compounds with Keap1 Nrf2 FP;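 active means at highest dose tested, delta Tm positive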
# Hits are given with their value; 0 = inactive; ? = inconclusive; - = no result shown.
SMILES,LANA-H2B inh,GLD-1 RNA inh,Keap1 Nrf2 FP,C-LANA FP,EBV gp42 inh,E coli Lon inh,Keap1 Kelch bind,others
NC(=O)c1c(NC(=O)c2ccccc2F)sc2c1CCC2,-,-,-,-,-,0,-,
Cn1c(=O)c2c(ncn2CC(=O)N/N=C/c2c[nH]c3ccccc23)n(C)c1=O,0,0,-,-,0,-,-,
COc1cc(C=C2C(=O)C=CC2=O)ccc1O,-,-,-,-,-,0,-,
COc1cccc(OC)c1OCCCOc1c(OC)cccc1OC,0,0,0,0,0,0,-,
COc1ccc2c(c1)c1nc3ccccc3nc1n2CC(=O)OC(C)C,0,0,24.3,0,90.8,0,0,Sypro dye melt=0
COc1ccc(S(=O)(=O)O)cc1P(=O)(c1ccccc1)c1ccccc1,0,0,0,0,-,0,-,
CC(=O)Nc1cc(-c2cccc(C(=O)N(C)C)c2)cn2c(-c3ccc(C(C)=O)cc3)cnc12,-,-,-,-,-,0,-,
COc1ccc(OC)c(C(=O)c2coc3ccc(O)c(CN(C)C)c23)c1,0,0,18.6,0,-,0,0,
COc1cc(C#Cc2c(C=O)n(C)c3ccccc23)cc(OC)c1,0,0,30.2,0,-,0,0,
COc1cc(/C=C/CN2CCN(CCC(C)C)C(CCO)C2)ccc1O (stereo unspecified),0,0,17.7,0,0,0,0,
CCOC(=O)CSc1ccc2ccccc2n1,0,0,0,0,0,0,-,
C=CCn1cccc(C(=O)Nc2ccc(OC)c(Cl)c2)c1=O,0,0,48.1,0,-,0,0,
CC1=C(C#N)c2nc(N)c(C#N)c(C)c2/C1=C\c1ccc(-c2ccccc2C(=O)O)o1,-,-,92.0,0,0,0,2.26,
CCCCCC(=O)N1CCCC1,0,-,16.5,0,0,0,0,Sypro dye melt=0
O=S(=O)(O)c1ccc(O)c2cc(Nc3ccccc3)ccc12,-,-,25.1,120.4,-,0,0.97,
COc1cccc(NC(=O)CN(C)CC(=O)NCc2ccco2)c1,0,0,24.0,80.8,-,0,0,Sypro dye melt=0
CC(=O)Nc1ccc(NS(=O)(=O)c2ccc3c(c2)oc(=O)n3C)cc1,0,0,19.1,0,-,0,0,
O=C(c1ccc2c(c1)CCN2S(=O)(=O)c1ccccc1)N1CCN(c2ccccc2)CC1,0,0,0,0,-,0,-,
Cc1ccc2c(c1C)-c1c(ccc(C)c1C)C(=O)C2=O,-,-,0,0,-,0,-,
O=C(NCCCCNC(=O)C1CCCC1)C1CCCC1,0,0,0,0,0,0,-,
Cc1nn(-c2ccccc2Cl)c(Cl)c1/C=N/Nc1nc2ccccc2s1,0,0,34.2,0,0,0,0,
CCOC(=O)C1CCN(Cc2cn(C)nc2-c2ccc(Oc3ccccc3)cc2)CC1,0,0,0,0,0,0,-,
CC1CCN(C(=O)Cn2cc(C(F)(F)F)ccc2=O)c2ccccc2S1 (stereo unspecified),0,0,49.3,0,-,0,0,
COc1ccc(N=Cc2c(O)n(-c3ccc(OC)cc3)c(=O)c3ccccc23)cc1,0,0,0,0,0,0,-,
CCC(=O)N(C)C[C@H]1Oc2ncc(C#Cc3cccnc3)cc2C(=O)N([C@@H](C)CO)C[C@@H]1C,-,-,-,-,-,0,-,
SMILES,LANA-H2B inh,GLD-1 RNA inh,Keap1 Nrf2 FP,C-LANA FP,EBV gp42 inh,E coli Lon inh,Keap1 Kelch bind,others
CN(C)c1ccc(/C=N/NC(=O)CCC(=O)NCc2ccccc2)cc1,0,0,53.0,0,0,0,0,
NC(=O)c1cc2ccc(O)cc2oc1=NCc1ccccc1,-,94.8,16.1,0,107.9,0,0,Sypro dye melt=0
COC(=O)N/N=C/c1cn(Cc2ccccc2Cl)c2ccccc12,0,0,17.4,0,0,0,0,Sypro dye melt=0
N/C(=N/OC(=O)c1ccc(Cl)cc1)c1ncc([N+](=O)[O-])s1,0,0,22.3,0,0,0,0,Sypro dye melt=0
CC1(C)CC(=O)C2=C(C1)OC(N)=C(C#N)C2c1ccccc1[N+](=O)[O-] (stereo unspecified),0,119.4,24.8,0,0,0,0,
Cc1nn(-c2ccccc2)c(N2CCCC2)c1/C=N/NC(=O)c1ccccc1O,0,0,0,0,0,0,-,
COc1cc(CO)ccc1Oc1nc2ccccc2n2cnnc12,0,0,30.8,0,0,0,0,
CCCCC(CC)C(=O)Oc1ccc(O)c(C(C)(C)C)c1 (stereo unspecified),0,0,14.9,0,0,0,0,
O=c1oc(=S)oc2c1[C@H](c1ccc(Cl)cc1)O[C@H](C1CC1)C2,-,-,-,-,-,0,-,
CC1(C)CC(O)CC(C)(C)N1CC(O)COCc1ccccc1 (stereo unspecified),0,0,0,0,-,0,-,
CNC(=S)Nc1cccc(C(=O)OC)c1,0,0,40.6,-,0,0,0,Sypro dye melt=0
C/C(=N/Nc1ccccc1C(=O)O)c1cccs1,0,0,73.5,-,-,0,0,Sypro dye melt=0
CN(N=Nc1ccc([N+](=O)[O-])cc1)c1ccccc1,0,0,113.3,100.6,81.9,0,0,
CCOC(=O)C1(CCCc2ccccc2)CCN(CCCn2cccn2)CC1,0,0,0,0,0,0,-,
Cc1cccc(Cc2cccc(C)c2O)c1O,-,-,-,-,-,0,-,
CCCCNC(=O)C1(C)CCN1C(=O)c1cccc(OC(C)=O)c1C (stereo unspecified),-,-,-,-,-,0,-,
CCCCn1nc(C(=O)N(CC)CC(=O)Nc2c(F)cccc2F)c2ccccc2c1=O,0,0,0,0,-,0,-,
CC(C)c1ccc(NC(=O)C2Cc3c(-c4cccc(F)c4)ccnc3O2)cc1 (stereo unspecified),-,-,-,-,-,0,-,
CC(C)OC(=O)COc1cc(O)c2c(=O)cc(-c3ccccc3)oc2c1,0,0,0,0,0,0,-,
O=C(CN1CCN(C(=O)CNC(=O)c2ccc3c(c2)OCO3)CC1)Nc1ccc(F)cc1,0,0,61.8,-,-,0,0,
Cc1ccc(-c2[nH][nH]c(=O)c(=O)c2N=Nc2ccccc2)cc1,0,0,0,0,0,0,-,
CC(C)C[C@H]1CNC(=O)C(=O)N1C[C@H]1CCCN1C[C@H](CC(C)C)N1C[C@H](CC(C)C)N(CCc2ccccc2)C(=O)C1=O,-,-,-,-,-,0,-,
CSC1=NSC2=NC(=O)/C(=C\c3cccs3)C(=N)N12,0,0,0,0,0,0,-,
O=C(CSCC(=O)Nc1ccccc1)N/N=C/c1c(O)ccc2ccccc12,0,0,12.4,0,0,0,0,Sypro dye melt=0
CCCN(CCC)S(=O)(=O)c1ccc(C(=O)OCCN2C(=O)c3cccc4c(N5CCOCC5)ccc(c34)C2=O)cc1,-,0,39.0,0,134.7,0,0,Sypro dye melt=0
Cn1nc(C(C)(C)C)cc1C(=O)N1CCCCC1c1cc(C(=O)N2CCOCC2)no1 (stereo unspecified),-,-,-,-,-,0,-,
